Data published in PubChem BioAssay (NCI).
This is part of a sample that, as a whole, favours compounds with a hit. Of some 83,000 tested, about 20% had one in any assay.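 A percent growth of 40 corresponds to 60% growth inhibition; 0 means no net growth; -100 means all cells died. Active threshold: below 10.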 Active and inactive are the calls of the source.

Legend:
Test in all cases: NCI-60 one-dose screen, 48 h (100 = growth as untreated, 0 = no growth, -100 = all killed)
Settings in all cases: 10 µM unless noted
[1] = test system: T-47D breast
[2] = test system: BT-549 breast
[3] = test system: MDA-MB-435 melanoma
[4] = test system: SW-620 colon
[5] = test system: MCF7 breast
[6] = test system: HCT-116 colon
[7] = test system: HCC-2998 colon
[8] = test system: KM12 colon

Measured: growth

COc1ccc(-c2nc3sccn3c2-c2ccnc(NCCNS(=O)(=O)c3ccc(C(F)(F)F)cc3)n2)cc1
inactive: [4] 33.7% | [6] 10% | [7] 23.7%
active: [1] -11.8% | [2] 2.22% | [3] 2.65% | [5] 8.53% | [8] 4.4%

CCc1cccc(C)c1NC(=O)c1sc2nc3c(cc2c1N)C(=O)CCC3
inactive: [1] 24.4% | [2] 46.8% | [4] 28.7% | [5] 20.3% | [6] 31.6% | [7] 10.2% | [8] 19%
active: [3] -27.5%

Cc1ccc2c(c1)C(C)Cc1c(ncnc1-n1cnc3ccccc31)N2C (stereo unspecified)
inactive: [1] 50.3% | [4] 21.6% | [5] 13.5% | [7] 17.4% | [8] 13.8%
active: [2] -1.38% | [3] -47.9% | [6] 5.53%

O=P([O-])(O)OP(=O)([O-])O.[NH-][C@H]1CCCC[C@@H]1[NH-].[OH-].[OH-].[Pt+4]
inactive: [1] 114% | [2] 117% | [3] 99.3% | [4] 105% | [5] 96.7% | [6] 101% | [7] 98.8% | [8] 104%

C=C1C(=O)O[C@H]2[C@H]1CC/C(Cn1cc(-c3ccccc3C(F)(F)F)nn1)=C\CC[C@@]1(C)O[C@@H]21
active: [1] -82.4% | [2] -60.4% | [3] 4.12% | [4] -62.9% | [5] -70.5% | [6] -99.1% | [7] -45.9%
inactive: [8] 36.5%

CN(C)c1nc(N)c(N=O)c(N)n1
inactive: [1] 104% | [2] 115% | [3] 110% | [4] 108% | [5] 102% | [6] 105% | [7] 113% | [8] 108%

Cc1cc(C(=O)CSc2nc3ccccc3c(=O)[nH]2)c(C)n1C
inactive: [1] 79.9% | [2] 89.8% | [3] 101% | [4] 102% | [5] 95.1% | [6] 106% | [7] 72.9% | [8] 96.7%

O=C(CN1CCOCC1)Nc1ccc(-c2nc3ccccc3s2)cc1
inactive: [1] 93.3% | [2] 104% | [3] 108% | [4] 108% | [5] 48.8% | [6] 96.1% | [7] 88% | [8] 107%

O=C(CSc1nc(-c2ccc(Cl)cc2)cn1-c1ccc(Cl)cc1)c1ccc(Br)cc1
inactive: [1] 69.6% | [2] 94.1% | [3] 91.5% | [4] 89.3% | [5] 83.9% | [6] 43.9% | [7] 89.6% | [8] 88.5%

Cc1ccc2c(c1)C(C)Cc1c(N(C)C)ncnc1N2C (stereo unspecified)
active: [3] -6.18%
inactive: [1] 34.8% | [2] 30.6% | [4] 20.6% | [5] 16.9% | [6] 19% | [7] 58.2% | [8] 26.2%

O=C1Nc2ccc(Br)cc2C1=N/C=c1\[nH]c(=O)/c(=C/c2ccc(Cl)cc2)s1
inactive: [1] 80% | [2] 99.8% | [3] 104% | [4] 104% | [5] 86.6% | [6] 87.9% | [7] 118% | [8] 107%

CC(C)(C)c1ccc(S(=O)(=O)Oc2ccc3c4c(c(=O)oc3c2)CCCCC4)cc1
inactive: [1] 45.9% | [2] 46.6% | [3] 11.9% | [4] 55.2% | [5] 32.3% | [6] 36.6% | [7] 74.5% | [8] 55.1%

COc1cc(C(=O)/C=C/c2cc(C(=O)c3cc(OC)c(OC)c(OC)c3)ccc2OC)ccc1N
inactive: [1] 18%
active: [2] -51.3% | [3] 2.47% | [4] -57.3% | [5] 6.6% | [6] -73.8% | [7] -80% | [8] -57.2%

Nc1ccc(S(=O)(=O)c2ccc(Cl)cc2)cc1
inactive: [1] 104% | [2] 97.2% | [3] 121% | [4] 94.1% | [5] 99.3% | [6] 97.2% | [7] 102% | [8] 93.4%

COc1cc(/C=C/C(=O)c2ccc(NC(=O)CN3CCN(c4cc5c(cc4F)c(=O)c(C(=O)O)cn5C4CC4)CC3)cc2)cc(OC)c1OC
inactive: [1] 17.5% | [5] 26.5%
active: [2] -86.7% | [3] -1.52% | [4] 6.38% | [6] -88.2% | [7] -11.6% | [8] -65.1%

CSc1ccccc1C#C/C=C\C#Cc1ccccc1N1CCCCC1=O
inactive: [1] 95.1% | [2] 92.1% | [3] 107% | [4] 100% | [5] 94.9% | [6] 95% | [7] 99.9% | [8] 114%

O=C(O)c1cccc([N+](=O)[O-])c1/C=C/c1ccccc1
inactive: [1] 95.2% | [2] 106% | [3] 105% | [4] 96.7% | [5] 95.5% | [6] 94.3% | [7] 103% | [8] 99.8%

COc1ccc(C(=O)/C=C/c2ccc(/C=C/c3cc(OC)c(OC)c(OC)c3)cc2)cc1
inactive: [1] 43.4% | [2] 41.6% | [3] 41% | [4] 39.3% | [5] 30.6% | [6] 17.5% | [7] 94.1% | [8] 29.2%

COc1ccc(C(=O)/C=C/c2cc(C(=O)c3cc(OC)c(OC)c(OC)c3)ccc2OC)cc1
inactive: [1] 68% | [2] 73.7% | [3] 51.8% | [4] 13.8% | [5] 20.9% | [6] 19.8% | [7] 93.1% | [8] 40.6%

CCN(C(=O)c1cc2ncccc2[nH]1)[C@H]1CCC[C@@H](NCc2cccc(F)c2)C1
inactive: [1] 78.1% | [2] 104% | [3] 97.4% | [4] 98.5% | [5] 95.7% | [6] 111% | [7] 91.6% | [8] 97.3%

COc1cc(/C=C2\CCCC3=C2NC(C)=NC3c2cc(OC)c(OC)c(OC)c2)cc(OC)c1OC (stereo unspecified)
inactive: [1] 79.2% | [5] 23% | [7] 11.9%
active: [2] 2.96% | [3] 5.2% | [4] -8.03% | [6] -78.2% | [8] 2.95%

COc1ccc(C(=O)c2cc(OC)c(OC)c(OC)c2)cc1/C=C/C(=O)c1ccc2c(c1)OCO2
inactive: [1] 33.1% | [3] 21.6% | [5] 19.8% | [7] 27.3%
active: [2] -10.4% | [4] -35.4% | [6] -78.6% | [8] -12%

COc1cc(-c2csc(NC(=O)c3cc(C(F)(F)F)cc(C(F)(F)F)c3)n2)cc(OC)c1OC
inactive: [2] 18.7% | [3] 28.6% | [4] 44% | [5] 18.4% | [6] 14.4% | [7] 31% | [8] 22.1%
active: [1] -15.9%

COc1ncc(-c2ccc3ncnc(Nc4cccc(Cl)c4)c3c2)cc1N(S(C)(=O)=O)S(C)(=O)=O
inactive: [1] 18.5% | [2] 78.1% | [3] 77.7% | [4] 75.7% | [5] 27.7% | [6] 81.2% | [7] 76.4% | [8] 81.1%

C=CC(=O)N[C@H](/C=C/C(=O)OCC)Cc1ccc(-c2cc(Cl)cc(Cl)c2)cc1
inactive: [1] 57.7% | [2] 84.6% | [3] 96.1% | [4] 91.7% | [5] 82.8% | [6] 72.1% | [7] 94.6% | [8] 89.8%

Cc1cc(C)c(NC(=O)c2sc3nc4c(cc3c2N)CN(Cc2ccccc2)CC4)c(C)c1
inactive: [1] 27.4% | [2] 52.2% | [4] 23.7% | [5] 17.6% | [6] 22.6% | [7] 62.3% | [8] 19.4%
active: [3] -18.6%

COc1ccc(-n2c(C)cc(-c3ccccc3)c2C)cc1
inactive: [1] 27.5% | [2] 47% | [3] 12.1% | [4] 41.2% | [5] 28% | [6] 21% | [7] 35.1% | [8] 37.7%

COC(=O)c1ccc2nc(-c3cc4ccccc4n3C)n(CCCCOc3cc4c(cc3OC)C(=O)N3CCC[C@H]3C=N4)c2c1
active: [1] 4.1% | [2] -53.6% | [3] -88.6% | [4] -23% | [5] 2.44% | [6] 8.52% | [7] -17.6% | [8] -29.2%

Cc1sc(N=Nc2ccc(N(C)C)cc2)[n+]([O-])c1C
inactive: [1] 95.4% | [2] 94.3% | [3] 101% | [4] 99.3% | [5] 79.9% | [6] 112% | [7] 112% | [8] 91.7%

O=C1C2=C(C(=O)c3c(O)ccc(O)c31)N(c1cccnc1)Cc1ccccc1O2
active: [1] -28.4% | [2] -54.1% | [3] -14.2% | [4] -45.9% | [5] -18% | [6] -71% | [7] -31.2% | [8] -4.03%

Cn1c(=O)c2c(nc3n2CCN(CCc2ccc(OCCN4CCOCC4)cc2)C3)n(C)c1=O
inactive: [1] 93.6% | [2] 109% | [3] 105% | [4] 105% | [5] 95.7% | [6] 109% | [7] 122% | [8] 103%

N#Cc1c(NC(=O)c2ccc([N+](=O)[O-])o2)[n+]([O-])c2cc(F)c(F)cc2[n+]1[O-]
inactive: [1] 118% | [2] 203% | [3] 109% | [4] 128% | [5] 96.5% | [6] 104% | [7] 106% | [8] 98.9%
